# This is part of a sample that, as a whole, favours compounds with a hit. Of some 83,000 tested, about 20% had one in any assay.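 Testing used 96-well plates and a 48-hour single-concentration exposure. Example: -40 means 40% of the starting cells died.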 Unmarked numbers belong to inactive results. Active and inactive are the calls of the source. Rule for the calls: active = growth percent below 10; inactive = the rest.
# Tests used:
# Assay in all cases: NCI-60 one-dose screen, 48 h (100 = growth as untreated, 0 = no growth, -100 = all killed)
# Conditions in all cases: 10 µM unless noted
# HCT-15 colon = test system: HCT-15 colon
# HT29 colon = test system: HT29 colon
# SNB-75 CNS = test system: SNB-75 CNS
# SNB-19 CNS = test system: SNB-19 CNS
# U251 CNS = test system: U251 CNS
# PC-3 prostate = test system: PC-3 prostate
# SK-MEL-5 melanoma = test system: SK-MEL-5 melanoma
# UACC-62 melanoma = test system: UACC-62 melanoma
# LOX IMVI melanoma = test system: LOX IMVI melanoma
# SK-MEL-28 melanoma = test system: SK-MEL-28 melanoma
# SK-MEL-2 melanoma = test system: SK-MEL-2 melanoma
# EKVX NSCLC = test system: EKVX NSCLC
# SN12C renal = test system: SN12C renal
# UO-31 renal = test system: UO-31 renal
# TK-10 renal = test system: TK-10 renal
# ACHN renal = test system: ACHN renal
# CAKI-1 renal = test system: CAKI-1 renal
# A498 renal = test system: A498 renal
# CCRF-CEM leukemia = test system: CCRF-CEM leukemia
# MOLT-4 leukemia = test system: MOLT-4 leukemia
Structure (SMILES),growth (HCT-15 colon),growth (HT29 colon),growth (SNB-75 CNS),growth (SNB-19 CNS),growth (U251 CNS),growth (PC-3 prostate),growth (SK-MEL-5 melanoma),growth (UACC-62 melanoma),growth (LOX IMVI melanoma),growth (SK-MEL-28 melanoma),growth (SK-MEL-2 melanoma),growth (EKVX NSCLC),growth (SN12C renal),growth (UO-31 renal),growth (TK-10 renal),growth (ACHN renal),growth (CAKI-1 renal),growth (A498 renal),growth (CCRF-CEM leukemia),growth (MOLT-4 leukemia)
O=c1oc2c(Br)cc(Br)cc2cc1-c1cc(-c2ccc(-c3cc(-c4cc5cc(Br)cc(Br)c5oc4=O)nc(-c4cc5cc(Br)cc(Br)c5oc4=O)c3)cc2)cc(-c2cc3cc(Br)cc(Br)c3oc2=O)n1,111%,90.8%,105%,101%,107%,97.5%,108%,102%,99.5%,112%,101%,105%,107%,80.6%,107%,103%,110%,95.9%,101%,102%
O=C(Nc1ncc(Cc2cccc(C(F)(F)F)c2)s1)c1ccc(-n2cnnn2)cc1,38.7%,62%,83.4%,59.7%,64.4%,54.1%,37.8%,19.8%,46.6%,52.7%,89.4%,40.2%,79.9%,48.3%,50.4%,32%,30.1%,54.7%,55.3%,39.4%
O=C1/C(=C/c2ccc(-c3cccc(C(F)(F)F)c3)o2)SC(=S)N1CCc1ccc(O)cc1,68.6%,80.4%,56.7%,104%,87.2%,62.6%,90.1%,59%,68.7%,95.8%,56.4%,89%,75.1%,52.9%,94.1%,87.4%,53.8%,65.3%,14%,37%
COc1cc(-c2nc3occn3c2-c2ccnc(NCCCNS(=O)(=O)c3ccc(O)cc3)n2)ccc1F,114%,66.4%,97.6%,124%,108%,94.6%,62.8%,21%,55.6%,27.7%,28.4%,104%,95.8%,105%,133%,86.3%,92.6%,104%,75.4%,101%
O=C(Nc1ccc(F)cc1)c1cc2cc(Nc3nc(-c4ccccc4)nc4ccccc34)ccc2oc1=O,112%,98.4%,102%,109%,97.4%,99.4%,105%,102%,93.5%,111%,104%,108%,104%,83.4%,97.3%,105%,101%,102%,106%,92.9%
COc1ccc(-c2nnc3n(C)c(=O)c4ccccc4n23)cc1O,22.9%,18.8%,9.51% (active),24.3%,15.1%,17.9%,19%,14.2%,39.1%,50.9%,30.3%,97.5%,30.3%,52.7%,51.4%,47.5%,35.2%,21.6%,10.7%,32.5%
CCCCCCCCCCCCC[C@H](O)C[C@H](O)[C@H](C)N,97.8% [1.25 µM],103% [1.25 µM],129% [1.25 µM],104% [1.25 µM],85.2% [1.25 µM],97% [1.25 µM],97.6% [1.25 µM],113% [1.25 µM],90.8% [1.25 µM],115% [1.25 µM],113% [1.25 µM],99.4% [1.25 µM],105% [1.25 µM],112% [1.25 µM],137% [1.25 µM],102% [1.25 µM],110% [1.25 µM],93.7% [1.25 µM],25% [1.25 µM],51.7% [1.25 µM]
